About 5,400 (1.5%) of roughly 370,000 compounds were called active. Shown is part of a subset that was picked to be rich in actives. Unmarked numbers belong to inactive results.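 The calls were made as follows: active = activation above the mean of all tested compounds plus 3 SD (cut at about 5.5% in these data); inactive = the rest.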
System: DAF-12 nuclear receptor (Haemonchus contortus)
Experiment: H. contortus DAF-12 nuclear receptor activators, primary screen, cell-based, luminescence, HEK293, lit1-tk-luc reporter (AID 652067);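 also: 100% = response to 3 µM Δ7-dafachronic acid high control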
Conditions: HEK293 hcDAF-12 lit1-tk-luc reporter, at 6.8 µM, active compounds read high, 0% DMSO, 100% Δ7-dafachronic acid

Row | SMILES | activation
1 | Nc1cc(=O)c2[nH]cnc2[nH]1 | -0.07%
2 | CC1CCN(c2ccc(C(=O)O)cc2NS(=O)(=O)c2ccc(Br)s2)CC1 | 0.68%
3 | NC(=O)Nc1ccccc1C(=O)NCCc1ccccc1 | 8.5% (active)
4 | CCCCCCCCN1C(=O)[C@@H](CC(=O)N2CCN(C(=O)OCC)CC2)C[C@@]2(C(=O)OC)C1=C[C@H](C1CCCC1)O[C@@H]2C | -0.68%
5 | C[C@H](CO)N1C[C@H](C)[C@@H](CN(C)C(=O)Nc2ccccc2F)OCc2cn(nn2)CCCC1=O | -0.15%
6 | Cc1ccc(NC(=O)CNCc2ccccn2)cc1S(=O)(=O)N(C)C | 0.26%
7 | CCOC(=O)CNC(=O)CSc1ncccc1-c1nc2ccccc2[nH]1 | 1.6%
8 | O=C(Nc1ccccc1)N(Cc1cccnc1)Cc1ccco1 | -0.9%
9 | COc1ccccc1Cc1c(-c2ccc(Cl)cc2)nc2c3ccccc3ccn12 | 2.15%
10 | COc1cc(NC(=O)COC(=O)CSc2ccc3ccccc3c2)c(C)cc1[N+](=O)[O-] | 2.93%
11 | Cc1ccc(NC(=O)Cc2cccc(F)c2)c(S(=O)(=O)N2CCOCC2)c1 | -1.13%
12 | S=c1[nH]c2ccccc2c2ccccc12 | 0.24%
13 | Cc1ccc(OCc2nnc(SC3CCc4ccccc4C3=O)n2C)cc1 (stereo unspecified) | 1.15%
14 | O=C(c1ccccc1)c1ccc(-c2ccccc2C(=O)NC2CCCCN(Cc3ccc(Cl)cc3)C2=O)cc1 (stereo unspecified) | -0.91%
15 | CCCC[C@H]1C2CC(OC(=O)NCc3ccccc3)C(C2)[C@H]2CCCCN21 (stereo partly specified) | 0.87%
16 | COc1ccccc1-c1sc2ccccc2c1C#CC1(O)CCCCC1 | 1.87%
17 | CCCNC(=O)Nc1ccc2c(c1)C(=O)N(C)[C@H]1CC[C@H](CC(=O)NCC3CCCCC3)O[C@@H]1CO2 | 1.19%
18 | C=CCn1c(=NC(=O)c2ccc(S(=O)(=O)N3CCCC3)cc2)sc2cc(NC(C)=O)ccc21 | -1.46%
19 | C[C@@H]1ON(C)[C@H]2C[C@H]3c4[nH]c5cccc(-c6ccc7c(c6)OCO7)c5c4CCN3C[C@@H]12 | -1.17%
20 | O=C(CSc1nnc(-c2ccccn2)n1-c1ccc(Cl)cc1)Nc1ccccc1-c1ccccc1 | -4.12%
21 | CCOC(=O)c1ccccc1NC(=O)c1c(N)n(C)c(=O)[nH]c1=O | -0.79%
22 | CCn1c(SCC(C)=O)nc2sc3c(c2c1=O)CCCC3 | -0.57%
23 | COc1cccc(-c2nc3cc(C)ccc3o2)c1 | 14.7% (active)

Row | SMILES | activation
24 | COc1cccc(NC(=O)N(C)C[C@@H]2OCc3cn(nn3)CCCC(=O)N([C@@H](C)CO)C[C@H]2C)c1 | 1.21%
25 | Cn1c(=NC(=O)C2CC2)sc2cc(F)cc(F)c21 | 7.5% (active)
26 | COc1ccc(C=C(C#N)C#N)c(CSc2ccccn2)c1 | -0.83%
27 | Cn1c(=NC(=O)c2ccco2)sc2cccc(F)c21 | 10.7% (active)
28 | FC(F)(F)c1cccc(Cn2ccc3ccc(-c4ccc5ccn(Cc6ccccc6)c5c4)cc32)c1 | -1.69%
29 | CC(Sc1ncnc2c1cnn2-c1ccccc1)C(=O)Nc1ccc(N2CCOCC2)cc1 (stereo unspecified) | 1.44%
30 | COC(=O)[C@]12C[C@H](CC(=O)NCc3ccccc3)C(=O)N(Cc3ccccc3)C1=C[C@H](COCc1ccccc1)O[C@@H]2C | -1.28%
31 | CCOc1ccccc1-c1cc(C(=O)N/N=C(\C)c2cccnc2)c2ccccc2n1 | 1.52%
32 | Cc1ccc(NC(=O)c2csc3c2CCCC3)cc1 | 11.3% (active)
33 | COC(=O)C1(S(=O)(=O)C2(C(=O)OC)CCCC2)CCCC1 | -1.17%
34 | CC(C)(C)C(c1nc2ccccc2[nH]1)n1c(Cc2csc3ccccc23)nc2ccccc21 (stereo unspecified) | 6.12% (active)
35 | Cc1ccc2cc(/C=N/Nc3ccc(C(=O)O)cc3)c(Cl)nc2c1 | 10.2% (active)
36 | CN1CCCc2nc(-c3ccccc3)ccc21 | -0.45%
37 | CN(C)CCNC(=O)c1ccc(-c2cn3c(-c4ccc(Oc5ccccc5)cc4)cnc3cn2)cc1 | -0.28%
38 | Clc1ccc(-n2c(SC/C=C/c3ccccc3)nnc2-c2ccco2)cc1 | -1.47%
39 | Cc1c(C=O)c2ccccc2n1CCOc1ccccc1 | -3.86%
40 | N#Cc1c(C(F)(F)F)cc(-c2ccc(Cl)cc2)nc1SCC(=O)O | 6.47% (active)
41 | Cc1c(C)n2c(SCC(=O)NC3CCCC3)nnc2[nH]c1=O | -0.71%
42 | Cc1ccnc(NC(=O)CCNS(=O)(=O)c2ccc(C)c(C)c2)c1 | 9.81% (active)
43 | O=C(Cn1cnc([N+](=O)[O-])n1)NCCc1ccccc1 | 1.32%
44 | CCOC(=O)c1ccccc1C(=O)N1CCOCCOCCOCC1 | 6.11% (active)
45 | Cc1no[n+]([O-])c1COc1ccccc1/C=C1\NC(=S)NC1=O | -0.17%
46 | CCCCCCN1CCS(=O)(=O)N(Cc2ccc(C(F)(F)F)cc2)C(C(=O)OC)C1 (stereo unspecified) | -2.04%

Row | SMILES | activation
47 | Cc1ccc(CN2CCN(Cc3ccccc3-c3ccco3)CC2CCO)o1 (stereo unspecified) | -0.79%
48 | Cc1ccc(Cn2cc(CN3[C@@H](CC(C)C)COc4ccc(Cl)cc4S3(=O)=O)nn2)cc1 | -0.25%
49 | CCS(=O)(=O)N1Cc2ccccc2CC1C(=O)Nc1ccc(OC)cc1OC (stereo unspecified) | -0.97%
50 | Oc1c(Cl)cc(Cl)cc1/C=N/c1ncn[nH]1 | -0.22%
51 | COC(=O)N1Cc2ccnnc2CC1c1ccccc1Br (stereo unspecified) | -2.69%
52 | COc1cccc(Cn2cc(COC(=O)Nc3ccc(F)cc3)nn2)c1 | -2.13%
53 | COc1ccc(-c2noc(CCC(=O)N3CCN(c4cccc(C)c4)CC3)n2)cc1 | -0.53%
54 | COC(=O)C1CN(Cc2cn(Cc3ccc(F)cc3)nn2)CCS(=O)(=O)N1Cc1ccc(Cl)cc1 (stereo unspecified) | -3.19%
55 | CC(=O)C1=C(C)N(Cc2ccccc2)C(=S)NC1c1cccc(Br)c1 (stereo unspecified) | 1.52%
56 | CN1C(=O)/C(=C\c2cc(Br)cs2)c2ccccc21 | 6.07% (active)
57 | CCN(CC)C(=O)CC[C@H]1CC[C@]2(CCCN(Cc3ccc(Cl)cc3)C2)O1 | -0.52%
58 | Cc1cc(C)nc(NC(=S)N2CCN(c3ccc(C(F)(F)F)cn3)CC2)c1 | -1.92%
59 | O=C(N/N=C/c1cc([N+](=O)[O-])ccc1O)/C(=C\c1cccs1)NC(=O)c1ccccc1 | 2.67%
60 | CCSc1ccccc1C(=O)Nc1ccc2c(c1)OCO2 | 3.08%
61 | CCOc1ccc(-n2c(SCC(=O)Nc3cc(C)c(NC(=O)c4ccccc4)cc3OC)nnc2-c2cccc(Cl)c2)cc1 | -2.73%
62 | O=[N+]([O-])c1ccc2nc(-c3ccccn3)[nH]c2c1 | 5.76% (active)
63 | Cc1ccc(SCCC(=O)NC(C(C)C)C(C)C)cc1 | -0.97%
64 | Nn1c(SCC(=O)N2c3ccccc3Sc3ccccc32)nnc1-c1n[nH]c2c1CCC2 | -2.66%
65 | CCCn1c(C)cc(C(=O)COC(=O)c2c(C)nn(-c3ccccc3)c2C)c1C | -1.95%
66 | Cc1ccccc1Nc1nc(N)nc(CSc2ccccc2)n1 | 6.93% (active)
67 | CCc1ccc2[nH]c(=O)c(Cc3ccccc3)c(O)c2c1 | 0.62%
68 | C=CCN1[C@@H](Cc2ccccc2)COc2cccc(N3CCSCC3)c2S1(=O)=O | -1.72%
69 | COC(=O)C1=NN(c2ccccc2)C2C(=O)N(c3ccccc3OC)C(=O)C12 (stereo unspecified) | 9.57% (active)

Row | SMILES | activation
70 | CC(C)CNc1cccc2c1S(=O)(=O)N(Cc1cn(Cc3ccc(Cl)cc3)nn1)Cc1ccccc1O2 | -0.84%
71 | O=C(NCc1ccco1)C1CCCN1S(=O)(=O)c1ccccc1C(F)(F)F (stereo unspecified) | -2.37%
72 | CC(=O)/C(=N\Nc1ccc(Cl)cc1Cl)Sc1cccc2cccnc12 | -1.47%
73 | COc1ccccc1C(=O)NCc1nnc(SC(C)C(=O)Nc2nccs2)n1C (stereo unspecified) | 6.99% (active)
74 | NNC(=O)C1CCCn2c1nc1sc3c(c1c2=O)CCCC3 (stereo unspecified) | 8.63% (active)
75 | Cc1ccccc1NC(=O)COC(=O)c1ccc(Sc2ncn[nH]2)c([N+](=O)[O-])c1 | 0.06%
76 | CCC(=O)Nc1ccc2c(c1)C(=O)N(C)[C@@H]1CC[C@@H](CC(=O)NCCc3ccccc3)O[C@H]1CO2 | 0.81%
77 | O=C(CSc1nnc(-c2ccccc2)n1Cc1ccco1)Nc1ccccc1-c1ccccc1 | -2.62%
78 | O=C(c1ccc2c(c1)N(Cc1ccc(F)cc1)C(=O)c1ccccc1S2(=O)=O)N1CCN(c2ccccn2)CC1 | -2.49%
79 | O=c1[nH]n2c(=O)c3c([nH]c2c1N=Nc1ccccc1)CCC3 | 0.16%
80 | C=CCN(Cc1ccc2c(c1)OCO2)C(C#CC1CC1)C(C)(C)C (stereo unspecified) | -0.69%
81 | CN(C)[C@H]1CCN(c2cccc3c2S(=O)(=O)N2CC[C@H](C2)O3)C1 | 1.72%
82 | CC(C)C(=O)Nc1oc(-c2ccccc2)cc1C#N | -1.35%
83 | CC(C)c1ccc(Nc2ncccc2C#N)cc1 | 5.74% (active)
84 | COc1cccc(-c2nc(CS(=O)(=O)CC(=O)NCCc3ccc(OC)c(OC)c3)c(C)o2)c1 | -1.4%
85 | CCOC(=O)C(=O)N(Cc1ccccc1)c1ccccc1C(=O)Nc1cc(OC)ccc1OC | -1.88%
86 | O=c1[nH]c(-c2ccccc2)cn1C1CCN(Cc2ccc(-c3nc4ccc(F)cc4nc3-c3ccccc3)cc2)CC1 | 0.07%
87 | N#CC(=C1SC=CS1)c1nc(-c2ccccc2)cs1 | 5.72% (active)
88 | Cc1ccc(C(=O)O/N=C(\N)c2ccccn2)cc1Cl | 8.22% (active)
89 | CCOC(=O)c1csc(NC(=O)C2CCCN(S(=O)(=O)c3ccc(Cl)s3)C2)n1 (stereo unspecified) | -2.96%
90 | CCOC(=O)N1CCN(C(=O)C[C@H]2C[C@@]3(C(=O)OC)C(=C[C@H](C(C)(C)C)O[C@@H]3C)N(Cc3ccc(Cl)cc3Cl)C2=O)CC1 | -1.96%
91 | COc1cccc(-c2cc(CNC(=O)[C@@H](Cc3ccccc3)NC(=O)[C@H]3O[C@@H](n4cnc(C(N)=O)n4)[C@H](O)[C@@H]3O)no2)c1 | -1.75%
